Sm TGR block: blocks Schistosoma mansoni thioredoxin glutathione reductase. purified TGR, DTNB reduction, TNB absorbance 405 nm. hit rate 3% among 360,000. Q962Y6. Potency, µM (doses to about 114 µM), usual class: inhibitors; active means well fitted inhibition curve with a large enough effect; inconclusive means small, poorly fitted or top-dose-only effect; inactive means no such curve, though single readings can be large or run the other way; further: nearly all actives have a fitted effect of over 60% in size
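First, TGR (20 nM dispensed) and NADPH were mixed with compound. Second, a 15 min room-temperature incubation followed. Third, further NADPH and then DTNB were added to start the reaction. Finally, TNB absorbance was monitored kinetically.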
Shiga inhibitor: inhibitors of Shiga toxin in Vero cells; hit rate 9.2% among 290,000; inhibition, % at 38.7 µM; AID 2315; Vero cells, Shiga toxin protein synthesis inhibition reporter; in the data active means inhibition mostly above about 28%, no sharp cut-off; inactive means mostly below about 43%
Cycloheximide cs: counter-screen hit for Shiga toxin inhibitors, cycloheximide | AID 2314 | max response, % | hit rate 12% among 300,000 | cell reporter, cycloheximide protein synthesis inhibition counterscreen; in the data active means max response mostly above about 13%, no sharp cut-off; inactive means mostly below about 14%; further: read at 38.3 µM for the half of the compounds with a filed dose
FMDV antiviral: foot and mouth disease virus antiviral activity; FMDV antiviral cell-based qHTS; Potency, µM (series often up to 57.9 µM), usual class: inhibitors; hit rate 1.2% among 410,000; AID 1159524; calls by dose curve; tested in HEK293T cells; further: read-out not given here; nearly all actives have a fitted effect of over 45% in size
Numbers stand for hits; – = inactive; ? = inconclusive; · = not tested or not shown; + = active, no number. The list is not random: actives were taken first. Their share in the collection is about 12%.

SMILES | Sm TGR block | Shiga inhibitor | Cycloheximide cs | FMDV antiviral
Nc1nnc(N2CCCCC2)s1 | – | – | – | –
Fc1ccc(-c2cc(-c3nc(-c4ccc(Cl)cc4)no3)[nH]n2)cc1 | – | · | · | –
COc1ccc(Cl)cc1NC(=O)Cn1cc2c(n1)CCC(C)C2 (stereo not given) | – | · | · | –
O=C(NN=C1CCCCCC1)c1c[nH]c2ccccc12 | – | + | – | –
COc1cccc(NC(=O)Cn2c(=O)n(-c3cccc(OC)c3)c(=O)c3c4c(sc32)CCCC4)c1 | – | · | · | –
CCOC(=O)CCCCC(=O)c1[nH]c(=O)[nH]c1CN1CCOCC1 | – | – | – | ·
Cc1ccc(S(=O)(=O)N2CCc3cc(C(=O)NCCc4ccccc4)ccc32)cc1 | – | · | · | –
O=c1c2ccccc2nc2ccccn12 | – | 70 | 42 | –
COc1ccc(Cl)cc1NC(=O)c1cc(S(=O)(=O)N2CCc3ccccc32)cn1C | – | · | · | –
COc1ccc(Br)cc1/C=N/Nc1ccccn1 | – | – | – | –
Cc1ccc(-c2noc(C3CCCN(C(=O)c4ccccc4Br)C3)n2)cc1 (stereo not given) | – | 53 | 27 | –
CC(c1ccon1)N(C)C(=O)CCc1nnc(Cc2ccc(-c3ccccc3)cc2)o1 (stereo not given) | – | – | 16.5 | –
Cc1cc(C)n(CC(=O)NC2C(=O)N3C(C(=O)O)=C(CSc4nnc(C)s4)CSC23)n1 (stereo not given) | 25.1µM | – | – | –
Cc1ccc2occ(CC(=O)Nc3c(C(=O)Nc4ccc(Cl)cc4)oc4ccccc34)c2c1 | – | · | · | –
CC(C)(C)OC(=O)N/N=C/c1c[nH]c2ccccc12 | – | 72.9 | 55.6 | –
CCOC(=O)c1nc(-c2ccccc2)sc1C(C)=O | – | – | 20 | –
Fc1ccc(Cn2c(-c3cccc(Br)c3)nc3ccccc32)cc1 | – | · | · | –
COCc1nn2cc(-c3ccc(C)cc3)nc2s1 | – | · | · | –
Cc1ccc(N=Cc2c(O)n(C)c(=O)n(C)c2=O)cc1 | – | – | – | –
CCn1c(-c2ccccc2F)nc2cc(NC(C)=O)cc(C(=O)N3CCC[C@H]3C(=O)OC)c21 | · | · | · | –
COc1ccc(/C=N/NC(=O)c2cccc(NC(=O)c3ccccc3)c2)c(C(=O)O)c1OC | – | – | 32.3 | –
CN(C(=O)C1CCOC1)c1nnc(-c2ccccn2)s1 (stereo not given) | – | 86 | 30 | –
Cc1ccc(NC(=O)CN(C)Cc2cccs2)cc1Cl | – | – | 16 | –
N/C(=N\OC(=O)c1cccc(Cl)c1)c1ccccn1 | – | – | 42.1 | –
Cc1ccc(-c2nnc3c4ccccc4c(C)nn23)cc1NC(=O)c1ccccc1 | – | · | · | –
SMILES | Sm TGR block | Shiga inhibitor | Cycloheximide cs | FMDV antiviral
CCCCn1c(C(C)NC(=O)CC)nc2ccccc21 (stereo not given) | – | – | – | –
CC(=O)c1sc2nc(-c3ccccc3)cc(C)c2c1N | ? | – | – | –
Cc1cc(NC(=O)/C=C/c2ccccc2Cl)no1 | – | 67 | 23 | –
Cc1ccc(C(=O)Nc2nnc(C3CCCCC3)s2)o1 | – | 90 | 21 | –
CCOc1ccc(NC(=O)c2ccccc2-c2ccccc2C(=O)O)cc1 | · | · | · | –
Cc1cccc(Nc2nnc(SCC(=O)NCC3CCCO3)s2)c1 (stereo not given) | · | · | · | –
COCCn1c(C)cc(C(=O)COC(=O)c2ccc([N+](=O)[O-])o2)c1C | 35.5µM | 122.7 | 45.9 | –
CC(=O)c1ccc(NC(=O)C2=CC(c3ccc(C)cc3)=NS(=O)(=O)N2C)cc1 | – | · | · | ?
CCOC(=O)c1c(-c2ccccc2)csc1NC(=O)c1cc(-c2ccc(Cl)cc2)on1 | – | · | · | –
O=C(Nc1ccc2c(c1)OCO2)N1CCOCC1 | – | 66 | 36 | –
Cc1cccc(OCC(=O)N/N=C/C=C/c2ccco2)c1 | 40µM | – | – | –
CC1CCN(S(=O)(=O)N2CCC(C(=O)NCc3ccccc3Cl)CC2)CC1 | – | · | · | –
O=C(Nc1ccc(-c2nc3ccccc3[nH]2)cc1)c1c(F)c(F)c(F)c(F)c1F | – | – | – | –
Cc1ccc(OCCOCCn2c(-c3ccc(Cl)cc3)nc3ccccc3c2=O)cc1 | – | · | · | –
COc1ccc(C(=O)NCCc2nnc3n2CCN(CC2CC=CCC2)CC3)cc1 (stereo not given) | · | · | · | –
O=C(Nc1nc2ccccc2[nH]1)C12CC3CC(CC(C3)C1)C2 | – | – | 40 | ?
Cc1ccc2c(CC(=O)N3CCc4ccccc43)coc2c1 | – | 100 | 23 | –
Oc1oc(C=Nc2ccc(F)cc2F)c2ccccc12 | 50µM | – | – | –
Cc1ccc(Nc2nc(C(=O)N3CCC(C(=O)NCc4ccccc4)CC3)cs2)cc1 | – | 35 | 19 | –
CCOc1ccc(CCNC(c2nnc(-c3ccccc3)o2)c2ccccc2Cl)cc1OCC (stereo not given) | – | · | · | –
Cc1ccccc1OCC(=O)Nc1ccc(N2CCN(C)CC2)c(Cl)c1 | – | 85 | 29 | –
Cc1c(Cl)cccc1NC(=O)c1ccc2snnc2c1 | – | · | · | –
Cc1[nH][nH]c(=O)c1N=Nc1ccccc1C#N | – | – | 49.7 | ·
CCn1cc(S(=O)(=O)c2cc(C)cc(C)c2)c(=O)c2cc(F)c(N3CCN(c4ccccc4)CC3)cc21 | – | · | · | –
COc1ccccc1NC(=O)CSc1oc(-c2ccc(F)cc2)nc1S(=O)(=O)c1ccc(Br)cc1 | – | · | · | –
SMILES | Sm TGR block | Shiga inhibitor | Cycloheximide cs | FMDV antiviral
CCOC(=O)C=C(C(=O)OCC)C(=O)OCC | 1.6µM | – | – | ?
Cc1ccc(NC(=O)c2c(C)oc3ccc(O)c(CN4CCCC4)c23)c(C)c1 | – | · | · | –
COCC(=O)N(C)c1nnc(-c2ccccn2)s1 | – | 57 | 41 | –
CCOc1ccc2nc(N3CCC(C(=O)N4CCN(c5ccccn5)CC4)CC3)sc2c1 | – | – | – | 14.1µM
Cc1noc(-c2ccc(-c3noc(-c4ccccc4)n3)cc2)n1 | – | · | · | –
C/C(=C\c1ccccc1)C(=O)NCCc1ccccc1 | · | 65.7 | 30.8 | –
CCOc1ccc(NC(=O)c2ccccc2OC)cc1 | – | – | 40.3 | –
COc1ccccc1NC(=O)C(Cc1ccccc1)NS(=O)(=O)c1ccc2c(c1)CCN2C(C)=O (stereo not given) | – | · | · | –
CC(=O)n1cc(N(C(=O)CCl)c2ccc(Cl)cc2)c2ccccc21 | 0.32µM | 61 | 27 | 11µM
O=C(CNC(=O)c1ccc([N+](=O)[O-])cc1)N/N=C/c1c[nH]c2ccccc12 | – | – | – | –
COc1ccc(-c2nc3nc(C)cc(Nc4ccc(C(C)=O)cc4)n3n2)cc1 | – | · | · | –
COc1ccc(-c2ccc(C(=O)N3CCc4c(cnc(C)c4CNS(=O)(=O)N(C)C)C3)o2)cc1 | · | · | · | –
Cc1nn(-c2ccccc2)nc1C(=O)Nc1ccc2c(c1)OCCO2 | – | – | – | –
Cc1ccc(OC(=O)c2ccc(S(=O)(=O)N(C)C)cc2)c(-n2nc3ccccc3n2)c1 | – | 81 | 34 | –
O=C(/C=C1\NC2(CCCC2)Cc2ccccc21)C(=O)N/N=C/c1ccccc1O | – | – | 23.0 | –

Assay outcomes as filed in PubChem BioAssay.
